# Cruzain noTriton: blocks cruzain activity in detergent-free assay | P25779 | purified cruzain, Z-FR-AMC fluorescence, no detergent | Potency, µM, for the others: max response, negative = inhibition, actives largely listed as inhibitors | 2.3% of 200,000 active | AID 1476;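 also: plate controls were enzyme without inhibitor for no effect and buffer without enzyme for full effect; nearly all actives have a fitted effect of over 40% in size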
# Target sequence (P25779 123-467 limits assumed): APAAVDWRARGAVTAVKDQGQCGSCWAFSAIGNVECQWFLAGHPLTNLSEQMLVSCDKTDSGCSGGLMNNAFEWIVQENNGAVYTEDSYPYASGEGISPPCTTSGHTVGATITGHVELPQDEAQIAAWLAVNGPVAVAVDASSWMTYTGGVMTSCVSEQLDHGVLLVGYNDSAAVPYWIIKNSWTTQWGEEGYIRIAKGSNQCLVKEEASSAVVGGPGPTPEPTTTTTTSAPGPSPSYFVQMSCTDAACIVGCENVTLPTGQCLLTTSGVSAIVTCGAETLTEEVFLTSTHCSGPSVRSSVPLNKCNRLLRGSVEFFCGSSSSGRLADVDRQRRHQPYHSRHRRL
#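 Purified cruzain at 1.5 nM, pre-incubated 15 min with compound at room temperature in 100 mM sodium acetate pH 5.5, 5 mM DTT, 0.00005% Triton X-100. Reaction started with 2 uM Z-FR-AMC; AMC fluorescence increase over 60 s gives rate.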
# Cruzain inh Det: blocks cruzain activity in presence of Triton detergent. P25779. purified cruzain, Z-FR-AMC fluorescence, 0.01% Triton. Potency, µM, for inactives: max response, negative = inhibition, usual class: inhibitors. 0.43% of 200,000 active;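 also: plate controls were neutral wells for no effect and buffer without enzyme for full effect; nearly all actives have a fitted effect of over 40% in size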
#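 Steps: dispense cruzain (1.5 nM final) in acetate buffer pH 5.5 with DTT and 0.01% Triton X-100; pin-transfer compounds; incubate 15 min RT; add Z-FR-AMC (2 uM final); read fluorescence every 30 s, using the 60 s intensity change.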
# NS1 inh: inhibitors of influenza NS1 protein function | Potency, µM (top dose mostly 46.1 µM), inactives show at the highest dose activity, positive = more growth | 0.4% of 270,000 active; calls by dose curve; also: actives are rising curves; nearly all actives have a fitted effect of over 50% in size
#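 In this qHTS, NS1 from influenza A is expressed in budding yeast, where it slows growth. Cells are switched from glucose to 2% galactose medium (pH 6.0, -URA), treated with compound, and growth recovery is read at OD600.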
# Numbers without * were called inactive; ? = inconclusive; nt = not tested or not shown. This is one part of a sample in which hits are shown more often than they occur. Unless noted, calls follow the shape of the dose curve; as a rule, active = well fitted curve in the direction sought with a large enough effect; inconclusive = small, poorly fitted or top-dose-only effect, or another doubt; inactive = no such curve, though single readings can be large; an effect the other way counts as inactive or inconclusive. Potency is read from the fitted curve at half-maximal effect.
SMILES,Cruzain noTriton,Cruzain inh Det,NS1 inh
Cc1nc2cc(C(=O)NCc3ccc4c(c3)OCO4)ccc2n1-c1ccc(Br)cc1,-24%,-2%,15%
CC(=O)Nc1ccc(OC(=O)c2cc3cc(Br)ccc3oc2=O)cc1,0%,0%,0%
O=C(/C=C/c1ccc(O)c(O)c1)O[C@@H](C(=O)O)[C@@H](OC(=O)/C=C/c1ccc(O)c(O)c1)C(=O)O,-9%,-5%,nt
FC(F)C(F)(F)c1cc(-c2ccc(Cl)cc2)n[nH]1,nt,nt,-68%
Cc1ccc(/C=C/C(=O)OCC(=O)Nc2ccccc2Sc2ccccc2)cc1,13µM*,-6%,-5%
Cc1ccc(NC(=O)c2cccc(NC(=O)/C=C/c3ccco3)c2)cc1C,-10%,-9%,8%
COc1ccc(NC(=O)CSc2oc(-c3cccs3)nc2S(=O)(=O)c2ccc(C)cc2)c(OC)c1,-22%,-3%,nt
Cc1cccc(C(=O)Nc2cc(=O)n(C)c(=O)n2C)c1,13%,-2%,1%
COc1ccc(OCC(=O)Nc2ccc(S(=O)(=O)N3CCCCC3)cc2)cc1,nt,nt,-53%
Cc1ccccc1-c1cc(C(=O)Nc2sc(C)c(C)c2C(N)=O)c2ccccc2n1,20µM*,-15%,?
CCOc1ccc(-c2nnc(SCC(=O)Nc3ccc(C)cc3C)o2)cc1,2%,-4%,nt
C/C(=C\c1ccccc1)CN(C)CCN(C)C,-9%,4%,7%
C#CCn1c(=O)n(-c2cccc(Cl)c2C)c(=O)c2c3c(sc21)CN(C(C)=O)CC3,?,-2%,nt
COC(=O)c1sc(NC(=O)CSc2nnc(Cn3nnc4ccccc43)n2C)nc1C,-3%,-1%,15%
CC(C)c1ccc(NC(=O)COC(=O)/C=C/c2cccc([N+](=O)[O-])c2)cc1,5%,-5%,18%
COc1ccc(OC)c(CNC(=O)c2ccc3c(c2)c(C)c(C)n3Cc2ccc(Cl)cc2)c1,7.9µM*,2%,nt
COc1cc2nc(SCc3ccc(F)cc3)n(Cc3cccs3)c(=N)c2cc1OC,?,5%,30%
Cc1sc(N/N=C/C=C/c2ccccc2)nc1-c1ccccc1,7.9µM*,0%,-2%
O=C(COc1ccc2c(c1)oc(=O)c1ccccc12)N[C@@H](Cc1ccccc1)C(=O)O,nt,nt,16%
CC1=C(C(=O)OC(C)C)C(c2cccnc2)n2ncnc2N1 (stereo not given),-1%,5%,-7%
COc1cc(CCNC(=O)c2ccc3c(c2)c(C)c(C)n3Cc2cccc(C)c2)cc(OC)c1OC,-8%,-1%,nt
Nc1c(S(=O)(=O)c2ccccc2)c2nc3ccccc3nc2n1/N=C/c1cccc(O)c1,-23%,1%,-91%
CCCCCC(=O)Nc1nc(C)c(-c2csc(Nc3cc(Cl)ccc3C)n2)s1,10µM*,-3%,28%
Cc1ccc(N2C(=O)[C@@H]3[C@H](C2=O)[C@H]2C=C(C(=O)c4ccccc4)C=CN2[C@@H]3C(=O)c2ccc(Cl)cc2)cc1,3.2µM*,-1%,?
N#Cc1c(NC(=O)c2ccco2)sc2c1CCC2,nt,nt,-4%
SMILES,Cruzain noTriton,Cruzain inh Det,NS1 inh
CC(NC(=O)CN(C)Cc1ccc(Br)cc1)c1ccccc1 (stereo not given),nt,nt,-8%
C=C(C)CN1CCN(c2c(CCC#N)c(C)c(C#N)c3nc4ccccc4n23)CC1,17%,2%,5%
COc1ccc(Nc2nc(C)c3ccccc3n2)cc1,-4%,-5%,-16%
CCCCCn1c(SCCCC)nc2c1c(=O)[nH]c(=O)n2C,-7%,-1%,-11%
Cc1cc(C)c(S(=O)(=O)N2CCN(c3ccc([N+](=O)[O-])c(-n4nc(C)cc4C)c3)CC2)c(C)c1,20µM*,-1%,9%
CC1Cc2ccccc2N1Cc1nc2cc(Cl)ccc2c(=O)[nH]1 (stereo not given),25µM*,4%,11%
CCn1nc(CC(=O)Nc2nnc(CC(=O)N3CCCC3)s2)c2ccccc2c1=O,10%,3%,20µM*
CSc1ccc(CNCc2c(C(=O)O)c(C)n(Cc3ccc(F)cc3Cl)c2C)cc1,6%,-4%,nt
Cc1ccc(-n2nc3c(c2NC(=O)c2ccc4c(c2)OCO4)CS(=O)C3)cc1 (stereo not given),-5%,-3%,-4%
Cc1oc(/N=C/c2c(O)ccc3ccccc23)c(C#N)c1C,13µM*,-10%,6%
COc1ccc(-c2nnc(NC(=O)c3ccc(S(=O)(=O)N4CCc5ccccc5C4)cc3)o2)cc1,-10%,-1%,-15%
COc1ccc(CCNC(=O)c2cc(COc3c(C)cccc3C)on2)c(OC)c1,nt,nt,4%
O=C(NCCN1C(=O)S/C(=C\c2ccc(Cl)c(Cl)c2)C1=O)c1ccc2c(c1)C(=O)N(Cc1ccncc1)C2=O,13µM*,-8%,?
CC(C)OC(=O)/C(=C/c1cccnc1)NC(=O)c1ccccc1,-8%,1%,0%
CCc1ccc(C2CC(c3ccccc3)Nc3nc(N)nn32)cc1 (stereo not given),nt,nt,5%
COc1ccccc1/C=C/C(=C1/C(=O)N(c2ccccc2)N=C1C)c1ccc(C)cc1,25µM*,-4%,8%
CCCCNCc1cc(Br)c(OCC(=O)N2CCOCC2)c(OC)c1,6%,6%,0%
CC1CCN(Cc2c(O)ccc3c2O/C(=C\c2ccco2)C3=O)CC1,22%,-23%,8.9µM*
